# Article PMC7862700, “An all-to-all approach to the identification of sequence-specific readers for epigenetic DNA modifications on cytosine”
# What was measured:
# Assay in all cases: DAPPL (digital affinity profiling via proximity ligation, sequencing); 10 mM Tris-HCl pH 7.5, 50 mM NaCl, 1 mM DTT, 4% glycerol, room temperature, 30 min; GST-TFs on glutathione beads, 16-mer random dsDNA library, 0.1% formaldehyde crosslink after washing; high values mean tight binding
# [1] = molecular target: T1, FLI1 (Homo sapiens, UniProt Q01543 1-452); settings: protein: recombinant; tags: N-terminal GST; dsDNA, one strand shown
# T1 sequence: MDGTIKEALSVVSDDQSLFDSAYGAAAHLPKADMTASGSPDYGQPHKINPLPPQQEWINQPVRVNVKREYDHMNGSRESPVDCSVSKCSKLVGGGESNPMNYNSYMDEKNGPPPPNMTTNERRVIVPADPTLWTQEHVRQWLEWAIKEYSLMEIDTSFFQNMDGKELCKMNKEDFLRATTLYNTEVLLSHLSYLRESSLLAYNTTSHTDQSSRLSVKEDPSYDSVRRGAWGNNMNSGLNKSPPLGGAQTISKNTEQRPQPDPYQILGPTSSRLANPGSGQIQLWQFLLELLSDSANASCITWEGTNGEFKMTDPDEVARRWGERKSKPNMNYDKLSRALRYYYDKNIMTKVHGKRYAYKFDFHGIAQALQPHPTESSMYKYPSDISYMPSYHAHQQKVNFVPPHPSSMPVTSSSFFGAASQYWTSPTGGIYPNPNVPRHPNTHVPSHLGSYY
# Outline: (§1)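 GST fusions of human transcription factors were expressed in yeast and captured with glutathione beads. Once given DNA barcodes and pooled alongside a tag-only sample, they were incubated for 30 min at room temperature with 200 nmole of a random double-stranded 16-mer DNA library in Tris/NaCl/DTT/glycerol buffer, then washed, crosslinked (0.1% formaldehyde), proximity-ligated, PCR-amplified and sequenced on an Illumina NextSeq500. The binding signal of each hexamer is its read frequency for a factor divided by its frequency for the tag-only sample.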
# [2] = molecular target: T2, ELK1 (Homo sapiens, UniProt P19419 1-428); settings: protein: recombinant; tags: N-terminal GST; dsDNA, one strand shown
# T2 sequence: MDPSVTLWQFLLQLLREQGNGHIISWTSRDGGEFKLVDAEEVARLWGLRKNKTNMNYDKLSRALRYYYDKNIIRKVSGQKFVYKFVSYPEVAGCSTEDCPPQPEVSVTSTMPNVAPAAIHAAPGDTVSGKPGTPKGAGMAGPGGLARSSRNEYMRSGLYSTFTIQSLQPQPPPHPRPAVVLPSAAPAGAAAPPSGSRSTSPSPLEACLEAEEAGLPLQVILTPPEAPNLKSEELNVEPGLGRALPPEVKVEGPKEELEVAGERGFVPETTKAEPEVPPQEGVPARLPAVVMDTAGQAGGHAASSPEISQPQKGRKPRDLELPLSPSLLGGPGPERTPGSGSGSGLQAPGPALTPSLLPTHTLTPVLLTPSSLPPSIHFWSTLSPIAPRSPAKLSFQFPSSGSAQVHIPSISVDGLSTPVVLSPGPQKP
# Outline: as §1
# [3] = molecular target: T3, GABPA (Homo sapiens, UniProt Q06546 1-454); settings: protein: recombinant; tags: N-terminal GST; dsDNA, one strand shown
# T3 sequence: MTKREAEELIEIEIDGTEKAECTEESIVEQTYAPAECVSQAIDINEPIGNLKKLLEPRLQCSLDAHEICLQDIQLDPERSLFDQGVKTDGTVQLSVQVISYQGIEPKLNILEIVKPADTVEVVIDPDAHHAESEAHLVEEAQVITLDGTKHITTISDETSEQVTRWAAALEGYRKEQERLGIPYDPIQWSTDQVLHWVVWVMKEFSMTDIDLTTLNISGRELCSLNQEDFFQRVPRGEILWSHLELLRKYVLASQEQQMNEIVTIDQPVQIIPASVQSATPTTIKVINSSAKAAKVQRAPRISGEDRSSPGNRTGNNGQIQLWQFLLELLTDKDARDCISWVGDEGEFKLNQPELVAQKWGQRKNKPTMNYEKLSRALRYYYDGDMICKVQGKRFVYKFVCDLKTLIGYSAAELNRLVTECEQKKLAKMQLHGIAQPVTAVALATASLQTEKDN
# Outline: as §1
# [4] = molecular target: T4, ERG (Homo sapiens, UniProt P11308 1-479); settings: protein: recombinant; tags: N-terminal GST; dsDNA, one strand shown
# T4 sequence: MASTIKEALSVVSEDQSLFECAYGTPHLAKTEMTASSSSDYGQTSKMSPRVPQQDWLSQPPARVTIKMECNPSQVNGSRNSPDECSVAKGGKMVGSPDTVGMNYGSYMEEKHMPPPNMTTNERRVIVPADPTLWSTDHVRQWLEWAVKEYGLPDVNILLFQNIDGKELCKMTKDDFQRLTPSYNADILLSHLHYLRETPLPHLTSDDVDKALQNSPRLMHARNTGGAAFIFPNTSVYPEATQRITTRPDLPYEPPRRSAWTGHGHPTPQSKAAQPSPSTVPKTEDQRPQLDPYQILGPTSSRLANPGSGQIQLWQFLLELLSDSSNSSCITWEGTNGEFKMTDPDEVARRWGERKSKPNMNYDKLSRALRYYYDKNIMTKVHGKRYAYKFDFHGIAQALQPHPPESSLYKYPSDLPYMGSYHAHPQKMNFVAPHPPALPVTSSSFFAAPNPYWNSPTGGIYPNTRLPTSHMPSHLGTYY
# Outline: as §1
# [5] = molecular target: ELF1 (Homo sapiens, UniProt P32519 1-619); settings: protein: recombinant; tags: N-terminal GST; dsDNA, one strand shown
# Outline: as §1
# [6] = molecular target: T5, EHF (Homo sapiens, UniProt Q9NZC4 1-300); settings: protein: recombinant; tags: N-terminal GST; dsDNA, one strand shown
# T5 sequence: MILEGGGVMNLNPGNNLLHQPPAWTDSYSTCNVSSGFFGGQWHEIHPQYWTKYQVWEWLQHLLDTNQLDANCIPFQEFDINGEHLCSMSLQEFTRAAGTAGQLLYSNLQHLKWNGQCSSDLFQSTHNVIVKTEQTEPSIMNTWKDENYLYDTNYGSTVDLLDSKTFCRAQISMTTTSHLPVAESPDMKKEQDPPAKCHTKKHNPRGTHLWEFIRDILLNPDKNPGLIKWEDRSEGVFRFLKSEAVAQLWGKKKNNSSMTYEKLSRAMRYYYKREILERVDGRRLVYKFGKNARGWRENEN
# Outline: as §1
# [7] = molecular target: SPI1 (Homo sapiens, UniProt P17947 1-270); settings: protein: recombinant; tags: N-terminal GST; dsDNA, one strand shown
# Outline: as §1
# [8] = molecular target: SPIB (Homo sapiens, UniProt Q01892 1-262); settings: protein: recombinant; tags: N-terminal GST; dsDNA, one strand shown
# Outline: as §1
# [9] = molecular target: T6, ELK3 (Homo sapiens, UniProt P41970 1-407); settings: protein: recombinant; tags: N-terminal GST; dsDNA, one strand shown
# T6 sequence: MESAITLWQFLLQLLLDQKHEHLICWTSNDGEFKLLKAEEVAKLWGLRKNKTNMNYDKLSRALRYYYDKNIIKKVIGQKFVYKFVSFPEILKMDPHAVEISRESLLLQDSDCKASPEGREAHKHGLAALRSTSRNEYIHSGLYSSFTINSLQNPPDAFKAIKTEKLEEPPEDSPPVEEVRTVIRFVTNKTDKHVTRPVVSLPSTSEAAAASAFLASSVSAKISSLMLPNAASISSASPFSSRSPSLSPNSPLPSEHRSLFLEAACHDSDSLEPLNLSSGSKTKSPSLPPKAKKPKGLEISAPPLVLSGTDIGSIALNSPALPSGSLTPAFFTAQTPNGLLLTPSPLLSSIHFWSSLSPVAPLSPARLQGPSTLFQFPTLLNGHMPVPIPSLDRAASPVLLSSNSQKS
# Outline: as §1
# [10] = molecular target: T7, FEV (Homo sapiens, UniProt Q99581 1-238); settings: protein: recombinant; tags: N-terminal GST; dsDNA, one strand shown
# T7 sequence: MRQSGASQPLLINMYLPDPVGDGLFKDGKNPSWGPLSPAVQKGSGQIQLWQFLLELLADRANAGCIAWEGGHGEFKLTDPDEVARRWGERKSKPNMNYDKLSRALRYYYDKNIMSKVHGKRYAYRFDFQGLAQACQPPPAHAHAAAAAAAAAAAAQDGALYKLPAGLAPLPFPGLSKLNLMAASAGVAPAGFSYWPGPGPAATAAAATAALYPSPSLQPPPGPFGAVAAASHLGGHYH
# Outline: as §1
# [11] = molecular target: ETV5 (Homo sapiens, UniProt P41161 1-510); settings: protein: recombinant; tags: N-terminal GST; dsDNA, one strand shown
# Outline: as §1
# [12] = molecular target: HSF1 (Homo sapiens, UniProt Q00613 1-529); settings: protein: recombinant; tags: N-terminal GST; chain copies: 3; dsDNA, one strand shown
# Outline: as §1
# [13] = molecular target: T8, SPIC (Homo sapiens, UniProt Q8N5J4 1-248); settings: protein: recombinant; tags: N-terminal GST; dsDNA, one strand shown
# T8 sequence: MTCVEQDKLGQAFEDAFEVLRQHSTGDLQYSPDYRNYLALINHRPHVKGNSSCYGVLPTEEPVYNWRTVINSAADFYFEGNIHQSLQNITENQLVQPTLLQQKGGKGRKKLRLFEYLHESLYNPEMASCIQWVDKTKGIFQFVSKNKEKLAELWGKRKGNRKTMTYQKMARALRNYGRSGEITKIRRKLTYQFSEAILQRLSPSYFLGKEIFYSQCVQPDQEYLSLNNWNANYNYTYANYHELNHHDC
# Outline: as §1
# [14] = molecular target: ELF4 (Homo sapiens, UniProt Q99607 1-663); settings: protein: recombinant; tags: N-terminal GST; dsDNA, one strand shown
# Outline: as §1
# [15] = molecular target: T9, ELK4 (Homo sapiens, UniProt P28324-2 1-405); settings: protein: recombinant; tags: N-terminal GST; dsDNA, one strand shown
# T9 sequence: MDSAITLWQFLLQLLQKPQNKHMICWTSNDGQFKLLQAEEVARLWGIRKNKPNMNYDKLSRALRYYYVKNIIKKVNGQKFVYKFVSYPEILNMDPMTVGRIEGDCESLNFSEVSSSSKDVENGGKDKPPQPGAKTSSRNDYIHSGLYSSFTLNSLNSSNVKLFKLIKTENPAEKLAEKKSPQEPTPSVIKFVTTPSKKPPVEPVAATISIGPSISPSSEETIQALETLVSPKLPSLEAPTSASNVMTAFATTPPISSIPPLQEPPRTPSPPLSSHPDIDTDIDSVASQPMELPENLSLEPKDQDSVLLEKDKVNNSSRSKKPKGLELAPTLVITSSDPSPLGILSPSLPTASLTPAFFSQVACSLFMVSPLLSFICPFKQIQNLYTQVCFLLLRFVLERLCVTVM
# Outline: as §1
# [16] = molecular target: T10, ETV2 (Homo sapiens, UniProt O00321 1-342); settings: protein: recombinant; tags: N-terminal GST; dsDNA, one strand shown
# T10 sequence: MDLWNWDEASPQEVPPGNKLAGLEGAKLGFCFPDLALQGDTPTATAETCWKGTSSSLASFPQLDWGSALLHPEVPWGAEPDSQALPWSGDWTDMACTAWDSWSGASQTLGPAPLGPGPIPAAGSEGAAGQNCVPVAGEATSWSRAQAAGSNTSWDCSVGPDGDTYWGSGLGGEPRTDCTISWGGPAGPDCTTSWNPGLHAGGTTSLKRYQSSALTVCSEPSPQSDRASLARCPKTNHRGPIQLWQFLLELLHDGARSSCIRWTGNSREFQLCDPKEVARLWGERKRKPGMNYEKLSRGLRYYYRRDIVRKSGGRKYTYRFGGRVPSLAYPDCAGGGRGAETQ
# Outline: as §1
# [17] = molecular target: T11, ELF3 (Homo sapiens, UniProt P78545 1-371); settings: protein: recombinant; tags: N-terminal GST; dsDNA, one strand shown
# T11 sequence: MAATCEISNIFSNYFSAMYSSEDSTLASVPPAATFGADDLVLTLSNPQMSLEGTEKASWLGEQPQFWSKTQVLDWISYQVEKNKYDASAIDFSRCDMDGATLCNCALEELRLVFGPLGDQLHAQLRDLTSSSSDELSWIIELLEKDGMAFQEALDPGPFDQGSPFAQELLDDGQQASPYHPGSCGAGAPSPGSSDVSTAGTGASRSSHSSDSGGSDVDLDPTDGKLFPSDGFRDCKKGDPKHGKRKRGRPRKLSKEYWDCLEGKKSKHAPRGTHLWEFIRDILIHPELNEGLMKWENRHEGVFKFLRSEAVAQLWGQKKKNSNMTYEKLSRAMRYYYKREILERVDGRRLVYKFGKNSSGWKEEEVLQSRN
# Outline: as §1
# [18] = molecular target: CRX (Homo sapiens, UniProt O43186 1-299); settings: protein: recombinant; tags: N-terminal GST; dsDNA, one strand shown
# Outline: as §1
# [19] = molecular target: ETV1 (Homo sapiens, UniProt P50549 1-477); settings: protein: recombinant; tags: N-terminal GST; dsDNA, one strand shown
# Outline: as §1
# SPIB, sequence (Q01892 whole entry): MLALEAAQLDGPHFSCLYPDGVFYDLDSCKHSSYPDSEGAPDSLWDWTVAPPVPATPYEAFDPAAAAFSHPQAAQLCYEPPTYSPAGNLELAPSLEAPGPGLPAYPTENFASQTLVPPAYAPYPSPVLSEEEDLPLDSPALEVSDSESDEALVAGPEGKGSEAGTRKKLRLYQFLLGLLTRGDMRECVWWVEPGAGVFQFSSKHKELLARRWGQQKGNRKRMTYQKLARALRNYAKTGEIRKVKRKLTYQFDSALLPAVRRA
# ETV1, sequence (P50549 whole entry): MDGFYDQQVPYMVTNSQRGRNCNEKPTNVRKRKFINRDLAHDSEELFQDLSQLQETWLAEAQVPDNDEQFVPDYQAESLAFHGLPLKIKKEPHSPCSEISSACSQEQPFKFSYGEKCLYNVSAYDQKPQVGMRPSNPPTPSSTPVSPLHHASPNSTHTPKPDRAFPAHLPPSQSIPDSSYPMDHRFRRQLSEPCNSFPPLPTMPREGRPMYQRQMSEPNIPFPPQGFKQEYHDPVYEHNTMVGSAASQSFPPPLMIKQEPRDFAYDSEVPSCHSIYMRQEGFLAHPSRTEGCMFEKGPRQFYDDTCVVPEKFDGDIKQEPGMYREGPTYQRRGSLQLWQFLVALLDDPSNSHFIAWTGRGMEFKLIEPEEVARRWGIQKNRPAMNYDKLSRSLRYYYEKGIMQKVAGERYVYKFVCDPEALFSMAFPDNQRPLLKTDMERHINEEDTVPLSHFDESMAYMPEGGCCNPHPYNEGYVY
# HSF1, sequence (Q00613 whole entry): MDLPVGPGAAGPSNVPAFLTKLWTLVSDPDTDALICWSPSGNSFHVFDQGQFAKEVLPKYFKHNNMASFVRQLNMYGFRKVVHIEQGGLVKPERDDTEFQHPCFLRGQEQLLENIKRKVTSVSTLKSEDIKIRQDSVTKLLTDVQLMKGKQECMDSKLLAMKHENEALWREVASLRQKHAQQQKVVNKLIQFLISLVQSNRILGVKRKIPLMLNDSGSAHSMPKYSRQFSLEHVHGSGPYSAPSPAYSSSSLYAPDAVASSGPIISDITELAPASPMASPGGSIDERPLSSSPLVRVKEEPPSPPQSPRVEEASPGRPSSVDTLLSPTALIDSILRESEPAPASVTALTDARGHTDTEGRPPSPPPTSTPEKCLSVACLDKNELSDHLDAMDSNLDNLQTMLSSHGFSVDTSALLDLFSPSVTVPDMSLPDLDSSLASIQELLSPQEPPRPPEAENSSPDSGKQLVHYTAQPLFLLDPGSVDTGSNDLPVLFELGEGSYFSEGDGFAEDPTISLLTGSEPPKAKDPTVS
# CRX, sequence (O43186 whole entry): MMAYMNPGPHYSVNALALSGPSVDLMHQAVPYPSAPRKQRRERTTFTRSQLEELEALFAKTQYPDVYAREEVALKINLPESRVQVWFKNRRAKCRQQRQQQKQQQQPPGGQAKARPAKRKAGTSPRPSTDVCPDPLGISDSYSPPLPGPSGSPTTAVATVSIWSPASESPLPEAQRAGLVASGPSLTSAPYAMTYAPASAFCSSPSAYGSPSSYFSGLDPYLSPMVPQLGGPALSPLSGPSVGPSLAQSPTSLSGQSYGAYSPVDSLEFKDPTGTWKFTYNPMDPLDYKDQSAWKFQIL
# ETV5, sequence (P41161 whole entry): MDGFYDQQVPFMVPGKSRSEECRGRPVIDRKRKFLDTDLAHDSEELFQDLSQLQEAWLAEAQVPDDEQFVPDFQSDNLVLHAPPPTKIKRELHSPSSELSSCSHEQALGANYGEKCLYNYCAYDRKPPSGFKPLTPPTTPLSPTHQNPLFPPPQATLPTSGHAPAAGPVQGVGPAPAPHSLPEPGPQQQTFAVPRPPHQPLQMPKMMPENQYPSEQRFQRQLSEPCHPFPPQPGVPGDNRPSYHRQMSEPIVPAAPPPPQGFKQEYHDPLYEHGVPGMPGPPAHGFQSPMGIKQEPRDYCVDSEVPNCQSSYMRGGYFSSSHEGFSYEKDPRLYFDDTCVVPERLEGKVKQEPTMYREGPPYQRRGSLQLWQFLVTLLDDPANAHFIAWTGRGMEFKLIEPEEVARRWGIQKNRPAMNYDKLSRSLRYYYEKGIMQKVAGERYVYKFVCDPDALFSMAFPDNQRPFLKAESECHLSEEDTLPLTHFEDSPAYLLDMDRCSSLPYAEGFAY
# ELF4, sequence (Q99607 whole entry): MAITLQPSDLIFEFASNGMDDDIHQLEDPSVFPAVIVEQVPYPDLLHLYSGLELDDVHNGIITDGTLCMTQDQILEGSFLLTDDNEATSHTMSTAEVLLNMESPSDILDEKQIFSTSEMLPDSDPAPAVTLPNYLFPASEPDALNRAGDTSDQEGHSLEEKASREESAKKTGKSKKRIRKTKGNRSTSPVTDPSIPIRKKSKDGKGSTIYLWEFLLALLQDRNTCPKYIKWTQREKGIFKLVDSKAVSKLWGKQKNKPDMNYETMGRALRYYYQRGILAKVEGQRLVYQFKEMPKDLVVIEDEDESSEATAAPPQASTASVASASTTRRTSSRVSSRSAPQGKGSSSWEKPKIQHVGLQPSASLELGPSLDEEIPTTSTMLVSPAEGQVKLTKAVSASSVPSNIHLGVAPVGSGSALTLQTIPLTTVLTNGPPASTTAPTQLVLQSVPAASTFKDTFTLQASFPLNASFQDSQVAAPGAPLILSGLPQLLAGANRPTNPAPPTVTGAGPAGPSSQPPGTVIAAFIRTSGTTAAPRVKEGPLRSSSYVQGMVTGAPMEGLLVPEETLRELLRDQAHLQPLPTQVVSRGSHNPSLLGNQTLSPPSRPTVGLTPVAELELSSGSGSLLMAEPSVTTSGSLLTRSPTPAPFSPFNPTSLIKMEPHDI
# ELF1, sequence (P32519 whole entry): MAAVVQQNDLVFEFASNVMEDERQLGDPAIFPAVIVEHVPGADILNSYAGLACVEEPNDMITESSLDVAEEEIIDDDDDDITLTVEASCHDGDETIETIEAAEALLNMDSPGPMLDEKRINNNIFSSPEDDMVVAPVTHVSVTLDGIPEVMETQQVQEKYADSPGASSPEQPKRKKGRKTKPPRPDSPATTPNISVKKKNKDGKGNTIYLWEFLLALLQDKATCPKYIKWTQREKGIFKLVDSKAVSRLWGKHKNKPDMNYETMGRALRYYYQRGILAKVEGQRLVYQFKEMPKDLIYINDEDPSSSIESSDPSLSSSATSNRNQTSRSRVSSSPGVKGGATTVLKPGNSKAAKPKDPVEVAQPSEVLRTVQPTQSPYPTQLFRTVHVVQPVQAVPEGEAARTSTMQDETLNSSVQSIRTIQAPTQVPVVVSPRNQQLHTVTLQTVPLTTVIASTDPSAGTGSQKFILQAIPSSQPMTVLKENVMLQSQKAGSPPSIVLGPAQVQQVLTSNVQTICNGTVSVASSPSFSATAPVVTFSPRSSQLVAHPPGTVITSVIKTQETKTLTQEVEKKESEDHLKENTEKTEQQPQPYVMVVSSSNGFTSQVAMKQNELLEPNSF
sequence,measurement,setting,value
TCACGA,binding signal,[1],"1.09 fold enrichment (6-mer frequency, TF over GST control)"
same,binding signal,[2],"1.19 fold enrichment (6-mer frequency, TF over GST control)"
same,binding signal,[3],"1.09 fold enrichment (6-mer frequency, TF over GST control)"
same,binding signal,[4],"1.1 fold enrichment (6-mer frequency, TF over GST control)"
same,binding signal,[5],"1.13 fold enrichment (6-mer frequency, TF over GST control)"
same,binding signal,[6],"1.21 fold enrichment (6-mer frequency, TF over GST control)"
same,binding signal,[7],"1.06 fold enrichment (6-mer frequency, TF over GST control)"
same,binding signal,[8],"1.04 fold enrichment (6-mer frequency, TF over GST control)"
same,binding signal,[9],"1.21 fold enrichment (6-mer frequency, TF over GST control)"
same,binding signal,[10],"1.05 fold enrichment (6-mer frequency, TF over GST control)"
same,binding signal,[11],"1.09 fold enrichment (6-mer frequency, TF over GST control)"
same,binding signal,[12],"1.37 fold enrichment (6-mer frequency, TF over GST control)"
same,binding signal,[13],"1.1 fold enrichment (6-mer frequency, TF over GST control)"
same,binding signal,[14],"1.27 fold enrichment (6-mer frequency, TF over GST control)"
same,binding signal,[15],"1.19 fold enrichment (6-mer frequency, TF over GST control)"
same,binding signal,[16],"1.12 fold enrichment (6-mer frequency, TF over GST control)"
same,binding signal,[17],"1.17 fold enrichment (6-mer frequency, TF over GST control)"
same,binding signal,[18],"1.1 fold enrichment (6-mer frequency, TF over GST control)"
same,binding signal,[19],"1.13 fold enrichment (6-mer frequency, TF over GST control)"
